Results filed as inconclusive are left out. Active and inactive are the calls of the source. Calls follow the shape of the dose curve; as a rule, active = well fitted curve in the direction sought with a large enough effect in the repeat runs; inconclusive = weak or mixed curves; inactive = no such curve, though single readings can be large; an effect the other way counts as inactive or inconclusive.
Columns and labels:
[1] = qHTS RealTime-Glo MT Cell Viability Assay in HEK293 cells - 32 hour (AID 1224868); also: top concentration of the series differs between compounds; nearly all actives have a fitted effect of over 50% in size
Procedure, shortened: (§1)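 Nonlytic real-time viability readout: viable cells convert prosubstrate to NanoLuc substrate, giving luminescence proportional to live cell number. HEK293, 600 cells/well, compound added after 5 h, continuous culture at 37 C.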

[2] = A CellTox Green Cytotoxicity Assay to monitor cytotoxicity in HEK293 cells - 0 hour (AID 1224869); also: nearly all actives have a fitted effect of over 50% in size
Procedure, shortened: (§2)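 HEK293 cells, 600/well, were preincubated 5 hours and then exposed to compounds at 37 C for up to 40 hours. A cell-impermeant cyanine dye staining dead-cell DNA was read by fluorescence at 0, 8, 16, 24, 32 and 40 h time points.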

[3] = qHTS RealTime-Glo MT Cell Viability Assay in HepG2 cells - 40 hour (AID 1224870); also: nearly all actives have a fitted effect of over 50% in size
Procedure, shortened: (§3)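 HepG2 cells mixed with RealTime-Glo MT reagents (NanoLuc plus cell-permeant prosubstrate) were seeded at 600 cells/well, incubated 5 h at 37 C/5% CO2, then pinned with compounds in DMSO; nonlytic luminescence tracked viability during 40 h treatment.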

[4] = A CellTox Green Cytotoxicity Assay to monitor cytotoxicity in HEK293 cells - 40 hour (AID 1224871); also: nearly all actives have a fitted effect of over 45% in size
Procedure, shortened: as §2

[5] = qHTS RealTime-Glo MT Cell Viability Assay in HEK293 cells - 16 hour (AID 1224872); also: top concentration of the series differs between compounds; nearly all actives have a fitted effect of over 50% in size
Procedure, shortened: as §1

[6] = qHTS RealTime-Glo MT Cell Viability Assay in HepG2 cells - 8 hour (AID 1224873); also: nearly all actives have a fitted effect of over 55% in size
Procedure, shortened: as §3

[7] = qHTS RealTime-Glo MT Cell Viability Assay in HEK293 cells - 40 hour (AID 1224874); details: RealTime-Glo luminescence, hits give low values; also: nearly all actives have a fitted effect of over 50% in size
Procedure, shortened: (§4)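 600 cells/well were plated with the nonlytic NanoLuc/prosubstrate reagent, pre-incubated 5 h, then given 23 nL of compound in DMSO. Incubation at 37 C for 40 h, with luminescence from viable-cell-reduced substrate read repeatedly from 0 h.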

[8] = A CellTox Green Cytotoxicity Assay to monitor cytotoxicity in HEK293 cells - 24 hour (AID 1224875); also: series mostly up to about 77 µM; nearly all actives have a fitted effect of over 45% in size
Procedure, shortened: as §2

[9] = qHTS RealTime-Glo MT Cell Viability Assay in HepG2 cells - 32 hour (AID 1224877); also: nearly all actives have a fitted effect of over 55% in size
Procedure, shortened: (§5)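 Luminescence read-out: viable HepG2 cells reduce a prosubstrate to a NanoLuc substrate, giving a signal proportional to live cell number. Reads taken at 0, 8, 16, 24, 32 and 40 h of compound exposure at 37 C.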

[10] = A CellTox Green Cytotoxicity Assay to monitor cytotoxicity in HepG2 cells - 24 hour (AID 1224878); also: nearly all actives have a fitted effect of over 45% in size
Procedure, shortened: (§6)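 HepG2 cells, 600/well, preincubated 5 h with CellTox Green dye, then exposed to Tox21 compounds in DMSO at 37 C for up to 40 h. Dead-cell DNA fluorescence read at the indicated time point.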

[11] = A CellTox Green Cytotoxicity Assay to monitor cytotoxicity in HepG2 cells - 40 hour (AID 1224879); also: nearly all actives have a fitted effect of over 40% in size
Procedure, shortened: as §6

[12] = qHTS RealTime-Glo MT Cell Viability Assay in HEK293 cells - 0 hour (AID 1224880); also: top concentration of the series differs between compounds; nearly all actives have a fitted effect of over 45% in size
Procedure, shortened: as §4

[13] = A CellTox Green Cytotoxicity Assay to monitor cytotoxicity in HEK293 cells - 32 hour (AID 1224881); also: nearly all actives have a fitted effect of over 40% in size
Procedure, shortened: as §2

[14] = A CellTox Green Cytotoxicity Assay to monitor cytotoxicity in HepG2 cells - 0 hour (AID 1224882); also: nearly all actives have a fitted effect of over 35% in size
Procedure, shortened: as §6

[15] = A CellTox Green Cytotoxicity Assay to monitor cytotoxicity in HepG2 cells - 32 hour (AID 1224883); also: nearly all actives have a fitted effect of over 50% in size
Procedure, shortened: as §6

[16] = A CellTox Green Cytotoxicity Assay to monitor cytotoxicity in HEK293 cells - 8 hour (AID 1224884); also: nearly all actives have a fitted effect of over 35% in size
Procedure, shortened: as §2

[17] = qHTS RealTime-Glo MT Cell Viability Assay in HepG2 cells - 16 hour (AID 1224885); also: nearly all actives have a fitted effect of over 50% in size
Procedure, shortened: as §5

[18] = qHTS RealTime-Glo MT Cell Viability Assay in HEK293 cells - 24 hour (AID 1224886)
Procedure, shortened: as §1

[19] = qHTS RealTime-Glo MT Cell Viability Assay in HEK293 cells - 8 hour (AID 1224887)
Procedure, shortened: as §4

[20] = A CellTox Green Cytotoxicity Assay to monitor cytotoxicity in HepG2 cells - 16 hour (AID 1224876); also: nearly all actives have a fitted effect of over 45% in size
Procedure, shortened: as §6
% is scaled to controls: 0 for no effect and ±100 for the full control effect.

CC(O)C(CO)C(C)O (stereo unspecified)
inactive: outcome [1] | outcome [2] | outcome [3] | Potency [4] | outcome [5] | outcome [6] | max response [7] -0.0675% | Potency [8] | outcome [9] | Potency [10] | Potency [11] | Potency [12] | Potency [13] | Potency [14] | Potency [15] | Potency [16] | outcome [17] | outcome [18] | outcome [19]

CCCC(C)C(O)CC (stereo unspecified)
inactive: outcome [1] | outcome [2] | outcome [3] | Potency [4] | outcome [5] | outcome [6] | max response [7] 14.3% | Potency [8] | outcome [9] | Potency [10] | Potency [12] | Potency [13] | Potency [14] | Potency [15] | outcome [17] | outcome [18] | outcome [19]

C=CC(=O)CC
inactive: outcome [1] | outcome [2] | outcome [3] | Potency [4] | outcome [5] | outcome [6] | max response [7] 0.33% | Potency [8] | Potency [20] | outcome [9] | Potency [10] | Potency [12] | Potency [13] | Potency [14] | Potency [15] | Potency [16] | outcome [17] | outcome [18] | outcome [19]

C[C@]12C=CC(=O)C=C1[C@@H](F)C[C@@H]1[C@@H]2[C@@H](O)C[C@@]2(C)[C@H]1CC[C@]2(O)C(=O)CO
inactive: outcome [1] | outcome [2] | outcome [3] | Potency [4] | outcome [5] | outcome [6] | max response [7] -0.454% | Potency [8] | outcome [9] | Potency [10] | Potency [13] | Potency [14] | Potency [15] | Potency [16] | outcome [17] | outcome [18] | outcome [19]

COC(=O)c1ccc(NC(C)=O)cc1OC
inactive: outcome [1] | outcome [2] | outcome [3] | Potency [4] | outcome [5] | outcome [6] | Potency [8] | Potency [20] | outcome [9] | Potency [10] | Potency [11] | Potency [12] | Potency [13] | Potency [14] | Potency [15] | Potency [16] | outcome [17] | outcome [18] | outcome [19]

CO/N=C(\C(=O)O)c1csc(NC(=O)CCl)n1
inactive: outcome [1] | outcome [2] | outcome [3] | Potency [4] | outcome [5] | outcome [6] | max response [7] 0.384% | Potency [8] | Potency [20] | outcome [9] | Potency [10] | Potency [12] | Potency [14] | Potency [16] | outcome [17] | outcome [18] | outcome [19]

O=c1c(O)c(O)c1=O
inactive: outcome [1] | outcome [2] | outcome [3] | Potency [4] | outcome [5] | outcome [6] | max response [7] -0.875% | Potency [8] | Potency [20] | outcome [9] | Potency [10] | Potency [12] | Potency [14] | Potency [15] | Potency [16] | outcome [17] | outcome [18] | outcome [19]

Clc1cc(Cl)c(Cl)c(Cl)c1Cl
inactive: outcome [1] | outcome [2] | outcome [3] | Potency [4] | outcome [5] | outcome [6] | max response [7] -0.18% | Potency [8] | outcome [9] | Potency [10] | Potency [11] | Potency [12] | Potency [14] | Potency [16] | outcome [17] | outcome [18] | outcome [19]

CC1(C)CC(N)CC(C)(C)N1
inactive: outcome [1] | outcome [2] | outcome [3] | Potency [4] | outcome [5] | outcome [6] | max response [7] 16.7% | Potency [8] | Potency [20] | outcome [9] | Potency [10] | Potency [11] | Potency [13] | Potency [14] | Potency [15] | Potency [16] | outcome [17] | outcome [18] | outcome [19]

C[C@H]1COc2c(C3(N)CC3)c(F)cc3c(=O)c(C(=O)O)cn1c23
inactive: outcome [1] | outcome [2] | outcome [3] | Potency [4] | outcome [5] | outcome [6] | max response [7] 1.9% | Potency [8] | outcome [9] | Potency [10] | Potency [11] | Potency [12] | Potency [13] | Potency [14] | Potency [15] | Potency [16] | outcome [17] | outcome [18] | outcome [19]

COc1cc(S(N)(=O)=O)cc(C(=O)O)c1OC
inactive: outcome [1] | outcome [2] | outcome [3] | Potency [4] | outcome [5] | outcome [6] | max response [7] 0.543% | Potency [8] | outcome [9] | Potency [10] | Potency [11] | Potency [12] | Potency [13] | Potency [14] | Potency [16] | outcome [17] | outcome [18] | outcome [19]

COc1cc2nc(N3CCN(C(=O)C4CCCO4)CC3)nc(N)c2cc1OC (stereo unspecified)
inactive: outcome [1] | outcome [2] | outcome [3] | Potency [4] | outcome [5] | outcome [6] | max response [7] -19.2% | Potency [8] | outcome [9] | Potency [10] | Potency [11] | Potency [12] | Potency [13] | Potency [14] | Potency [15] | Potency [16] | outcome [17] | outcome [19]

CCCCCCCOC(C)=O
inactive: outcome [1] | outcome [2] | outcome [3] | Potency [4] | outcome [5] | outcome [6] | max response [7] -2.34% | Potency [8] | Potency [20] | outcome [9] | Potency [10] | Potency [11] | Potency [12] | Potency [14] | outcome [17] | outcome [18] | outcome [19]

C/C=C(\C)C(=O)OC/C=C(\C)CCC=C(C)C
inactive: outcome [1] | outcome [2] | outcome [3] | Potency [4] | outcome [5] | outcome [6] | max response [7] 7.26% | Potency [8] | outcome [9] | Potency [10] | Potency [11] | Potency [12] | Potency [13] | Potency [14] | Potency [15] | Potency [16] | outcome [17] | outcome [18] | outcome [19]

CC(C)(C)C(=O)CCc1ccc(Cl)cc1
inactive: outcome [1] | outcome [2] | outcome [3] | Potency [4] | outcome [5] | outcome [6] | max response [7] 1.49% | Potency [8] | Potency [20] | outcome [9] | Potency [10] | Potency [11] | Potency [12] | Potency [15] | Potency [16] | outcome [17] | outcome [18] | outcome [19]

Source: PubChem BioAssay (Tox21)
